Source: PubChem BioAssay
HTT aggregate: reduces HttQ103-GFP aggregates in PC12 cells; 1.1% of 220,000 active; PC12 HttQ103-GFP aggregates, Acumen cytometry, 40 h; Potency, µM (titrated, usually from 46.1 µM), hits mostly inhibitors; AID 1688; note: nearly all actives have a fitted effect of over 60% in size
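Compounds (qHTS titration) were added to PC12 cells expressing an ecdysone-driven HTT exon 1 Q103–GFP fusion after induction with 100 nM tebufenozide. Aggregate formation was measured as GFP objects in cell lysates.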
HTT cytoprotect: Huntington cell model cytoprotection by ATP luminescence; PC12 HTT-Q103 induced, cytoprotection, ATP luminescence, 40 h; 0.14% of 230,000 active; AID 1471; Potency, µM (series often up to 56.4 µM), usual class: activators; note: nearly all actives have a fitted effect of over 45% in size
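PC12 cells with ecdysone-inducible HTT exon 1 Q103-GFP, induced with 100 nM tebufenozide and co-treated with library compounds in a dose series (1536-well, 1500 cells/well). Cytoprotection read as ATP content by ATPlite luminescence.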
GALK inhibitor: inhibitors of human galactokinase; Potency, µM (series often up to 57.5 µM), hits mostly inhibitors; 0.007% of 270,000 active; Purified GALK, Kinase-Glo residual ATP luminescence; P51570
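Kinase-Glo Plus luminescence measured ATP left after a 1 h room-temperature reaction. The reaction used 5 nM GALK, 100 uM galactose and 35 uM ATP at pH 8.0 (20 mM HEPES, 5 mM MgCl2, 60 mM NaCl, 1 mM DTT, 0.01% BSA).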
PI4K2A block: blocks human PI4K2A kinase activity. Q9BTU6. AID 1346378. purified PI4K2A, ADP-Glo luminescence, 1 h; stronger effect = lower value. 0.13% of 420,000 active. activity change, negative = inhibition, % at 76.9 µM; in the data active = activity change below about -50%; inconclusive = mostly about -30% to -49%
Target sequence (Q9BTU6 whole entry, looked up): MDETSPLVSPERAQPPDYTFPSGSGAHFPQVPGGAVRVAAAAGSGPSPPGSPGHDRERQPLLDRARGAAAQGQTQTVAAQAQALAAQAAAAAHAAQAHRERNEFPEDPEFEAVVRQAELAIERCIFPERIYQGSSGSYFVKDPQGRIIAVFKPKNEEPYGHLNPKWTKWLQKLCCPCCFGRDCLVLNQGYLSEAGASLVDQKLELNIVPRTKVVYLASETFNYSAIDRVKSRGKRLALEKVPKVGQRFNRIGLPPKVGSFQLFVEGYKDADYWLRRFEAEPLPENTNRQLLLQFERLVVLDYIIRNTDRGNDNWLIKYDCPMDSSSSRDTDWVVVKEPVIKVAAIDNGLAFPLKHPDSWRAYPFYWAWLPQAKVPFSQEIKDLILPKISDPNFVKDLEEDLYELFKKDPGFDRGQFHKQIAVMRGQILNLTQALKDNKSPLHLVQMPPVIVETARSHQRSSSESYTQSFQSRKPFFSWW
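In this quantitative HTS, ADP production by PI4K2A was quantified luminescently after 1 h at ambient temperature; 100 microM adenosine served as plate-quality control.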
Hits are given with their value; – = inactive; ? = inconclusive; · = not tested or not shown; [ ] = remark or other dose. The entries come from a sample that favours hits as a whole. Unless noted, calls come from the whole dose curve; as a rule, active = well fitted curve in the direction sought with a large enough effect; inconclusive = small, poorly fitted or top-dose-only effect, or another doubt; inactive = no such curve, though single readings can be large; an effect the other way counts as inactive or inconclusive.

SMILES	HTT aggregate	HTT cytoprotect	GALK inhibitor	PI4K2A block
O=C(N/N=C/c1cc(Cl)ccc1O)c1ccccc1Br	2.5µM	–	–	–
Cc1cc(SCC(=O)N/N=C/c2ccccc2C(=O)O)c(C)cc1Br	·	·	–	–
CCCSc1nnc(Sc2nnnn2-c2ccccc2)s1	22µM	–[10 µM]	–	–
O=C(Nc1sc2c(c1-c1nc3ccccc3s1)CCNC2)C(F)(F)F	·	·	·	–
CCn1c(/C=C/N(C)c2ccccc2)[n+](CC)c2ccc(Cl)cc21	4.5µM	–[10 µM]	–	–
O=[N+]([O-])c1cccc(COc2ccccc2CN2CCOCC2)c1	·	·	·	–
COc1ccc(/C(C)=N\NC(=O)c2ccco2)cc1	·	·	·	–
CCC[C@H]1[C@@H](N(C)Cc2ccccc2)CC[C@@]23CCCN2C(=O)CCC[C@@H]13	·	·	·	–
CC(=O)c1c(CC(=O)O)[nH]n(-c2nc3ccccc3s2)c1=O	–	–[10 µM]	–	?
Fc1ccccc1-c1csc(=Nc2cccnc2)n1CCCn1ccnc1	35µM	–[10 µM]	–	–
CN(C)S(=O)(=O)N(CC(=O)Nc1ccc2ccccc2c1)c1ccccc1	?	5.6µM	–	–
Cc1ccc(NC(=S)NNC(=O)CSc2nnc(-c3ccc(C)cc3)n2C2CCCCC2)cc1	·	·	·	–
O=C(Nc1nnc(-c2ccc3c(c2)CCCC3)o1)c1ccccc1Cl	11µM	–	–	–
Cc1occc1C(=O)N1CCN(C(c2ccccc2)c2ccccc2)CC1	20µM	–[10 µM]	–	–
CCCCC1(Cc2ccc([N+](=O)[O-])cc2)C(=O)N(c2ccccc2)N(c2ccccc2)C1=O	10µM	–[10 µM]	–	–
COc1ccc2c(c1)C(=O)CCC2c1ccccc1 (stereo unspecified)	·	·	–	–
CCCCCCCCCCCCCC[N+](C)(C)Cc1ccccc1	25µM	–	·	–
CC(=O)c1sc(NC(=O)C2(F)C(F)(F)C(F)(F)C(F)(F)C(F)(F)C2(F)F)nc1C	1.41µM	–[0.074 µM]	–	–
CCOc1ccc(C(=O)Nc2cc(-c3nc4ccccc4[nH]3)ccc2Cl)cc1[N+](=O)[O-]	12.6µM	–[10 µM]	–	–
CCC(C)Oc1cc(-c2ccnc(Nc3cccc(Cl)c3)n2)ccn1 (stereo unspecified)	–[9.22 µM]	–[10 µM]	–	–
COc1cc(/C=N/NC(=O)c2cc3ccccc3cc2O)ccc1OCCN1CCCCC1	20µM	·	–	–
C[n+]1c(/C=C/c2ccc3c(c2)OCO3)ccc2ccccc21	–	–	–	–
Cc1ccc2c(c1)Oc1ccc([N+](=O)[O-])cc1C(=O)N2	–	–	–	–
O=C(CNC(=O)c1ccccc1Br)N/N=C/c1ccccc1O	10µM	–	–	–
CCCOc1ccc2c(c1)CC[C@@H]1[C@@H]2CC[C@]2(C)C(OC)CC[C@@H]12 (stereo partly specified)	·	·	·	–
SMILES	HTT aggregate	HTT cytoprotect	GALK inhibitor	PI4K2A block
O=C(Nc1ccc2c(c1)OCO2)c1ccc(Br)c(S(=O)(=O)N2CCCC2)c1	12.6µM	–	–	–
O=C(CCl)N(c1ccccc1)c1ccccc1	10µM	–	–	–
COc1ccc(C(NC(=O)c2cccnc2)c2cc(Cl)c3cccnc3c2O)cc1OC (stereo unspecified)	2.82µM	–	–	–
Cc1ccc(C(=O)NCCc2ccncc2)cc1	–	–	–	–
CCC[C@H]1[C@@H](O)CC[C@@]23CCCN2C(=O)CCC[C@@H]13	·	·	·	–
COCCNS(=O)(=O)c1ccc(OCC(=O)OC)c(Cl)c1	3.2µM	–[0.074 µM]	–	–
C/C(=N\NC(N)=S)C12CC3CC(CC(C3)C1)C2	–	3.16µM	–	–
CC/C=C(\C(=O)N[C@@H]1C(=O)N2C(C(=O)OCOC(=O)C(C)(C)C)=C(COC(N)=O)CS[C@H]12)c1csc(N)n1	·	·	·	–
Nc1cc(-c2ccncc2)c[nH]c1=O	?	–	–	-55
Cc1nc(NC(=O)/C=C/c2ccco2)sc1C	–	–[10 µM]	–	–
COC(=O)Cc1[nH]n(-c2nc3ccccc3s2)c(=O)c1C(C)=O	–	–	–	-53.0
Cc1nn(C)cc1NC(=O)C[C@H]1CC[C@H]2[C@@H](COc3ccc(NC(=O)Nc4ccccc4)cc3C(=O)N2C)O1	·	·	·	–
OC[C@H]1O[C@@H](OCCc2ccc(O)cc2)[C@H](O)[C@@H](O)[C@H]1O	·	·	·	–
CC12C=C(/C=C/c3ccc(F)cc3)C(C)(C1)C(c1ccc(F)cc1)CC2=O (stereo unspecified)	·	–[10 µM]	·	·
O=C1c2ccccc2C(=O)c2c1ccc1c(=O)n(-c3ccccc3)[nH]c21	–	–[10 µM]	–	–
COc1ccc(Cn2nnc3c(C)n[nH]c(=O)c32)cc1	·	·	–	–
